Measured values reported in PubChem BioAssay AID743144 (Broad Institute, 2013).
Results with a measured potency or affinity are listed apart. Records with an inconclusive call do not appear. Calls of active or inactive are those of the source. How the calls were made is not given here.

test: COV362 cell viability loss – plate reader, dry powder, SA12, cytotoxicity control for PAX8 inhibitor project, dose response (AID 743144); conditions: COV362 ovarian cancer cells; series mostly up to 35 µM

| SMILES | outcome |
| --- | --- |
| COc1cccc(-c2ccc([C@H]3[C@@H](CO)N(C(=O)Cc4ccccc4)[C@H]3C#N)cc2)c1 | inactive |
| COc1cccc(C#Cc2ccc([C@H]3[C@@H](CO)N(C(=O)c4ccccn4)[C@H]3C#N)cc2)c1 | inactive |
| C[C@H](CO)N1C[C@H](C)[C@H](CN(C)C(=O)Nc2ccc(-c3cccs3)cc2)OCc2cnnn2CCCC1=O | inactive |
| N#C[C@@H]1[C@H](c2ccc(-c3ccccc3F)cc2)[C@@H](CO)N1C(=O)Cc1ccccc1 | inactive |
| COCC(=O)N1[C@H](CO)[C@H](c2ccc(-c3cccnc3)cc2)[C@@H]1C#N | inactive |
| C[C@H](CO)N1C[C@H](C)[C@@H](CN(C)S(=O)(=O)c2ccc(-c3ccccc3)cc2)OCc2cn(nn2)CCCC1=O | inactive |
| C[C@@H]1CN([C@H](C)CO)C(=O)CCCn2cc(nn2)CO[C@H]1CN(C)C(=O)Nc1ccc(-c2cccs2)cc1 | inactive |
| Cc1ccc(S(=O)(=O)Nc2ccc3c(c2)C(=O)N([C@H](C)CO)C[C@@H](C)[C@H](CN(C)Cc2ccc(C(F)(F)F)cc2)OCCCC[C@H](C)O3)cc1 | inactive |
| CC(C)(C)c1nnc(NC(=O)CCS(=O)(=O)c2ccccc2)s1 | inactive |
| CCCC#Cc1ccc([C@@H]2[C@@H](C#N)N(S(=O)(=O)c3cccc(F)c3)[C@H]2CO)cc1 | inactive |
| COc1ccc(S(=O)(=O)N2CCCCN3[C@H](CO)[C@H](c4ccc(C#CC(C)C)cc4)[C@H]3C2)cc1 | inactive |
| C[C@H]1CN([C@@H](C)CO)C(=O)Cc2cc(NC(=O)NC3CCCCC3)ccc2O[C@@H]1CN(C)Cc1ccc(-c2ccccc2)cc1 | inactive |
| COc1ccc(S(=O)(=O)Nc2ccc3c(c2)CC(=O)N([C@@H](C)CO)C[C@H](C)[C@@H](CN(C)Cc2ccc(C(F)(F)F)cc2)O3)cc1 | inactive |
| C[C@@H]1CN([C@@H](C)CO)S(=O)(=O)c2ccc(C#C[C@@H](C)O)cc2O[C@H]1CN(C)Cc1ccc(-c2ccccc2)cc1 | inactive |
| O=C1/C(=C/c2cccc(Br)c2)SC(=S)N1CCC(=O)N(CCO)c1ccccc1 | inactive |
| COc1ccc(S(=O)(=O)Nc2ccc3c(c2)CC(=O)N([C@@H](C)CO)C[C@@H](C)[C@@H](CN(C)Cc2ccc(-c4ccccc4)cc2)O3)cc1 | inactive |
| COc1cccc(C#Cc2ccc([C@@H]3[C@H](C#N)N(C(=O)c4ccccn4)[C@H]3CO)cc2)c1 | inactive |
| COc1cccc(C#Cc2ccc([C@@H]3[C@@H](C#N)N(C(=O)C4CCCC4)[C@@H]3CO)cc2)c1 | inactive |
| N#C[C@@H]1[C@@H](c2ccc(-c3cccc(F)c3)cc2)[C@H](CO)N1C(=O)NC1CCCC1 | inactive |
| O=C1/C(=C/c2ccccc2)SC(=S)N1CC(=O)N1CCCCC1c1cccnc1 (configuration not stated) | inactive |
| N#C[C@@H]1[C@@H](c2ccc(C3=CCCCC3)cc2)[C@@H](CO)N1C(=O)NC1CCCCC1 | inactive |
| CCN(CC(=O)Nc1c(F)cccc1F)C(=O)c1cc(S(=O)(=O)N(C)C)ccc1N1CCCC1 | inactive |
